Source: PubChem (Broad Institute)
A selection follows.
aSyn UTR act = Activators via SNCA 5'UTR binding, MLPCN. alpha-synuclein 5'UTR reporter, activators screen. activity score, % (tested at 7.5 µM), hits read low. 300,000 compounds, 7.1% hits; in the data active means activity score below about -60%
Hits are given with their value; n = inactive.

SMILES	aSyn UTR act
O=C(Nc1ccc(Cl)c(Cl)c1)c1ccc2c(c1)OCO2	-133
N/C(=N\OC(=O)c1cc([N+](=O)[O-])ccc1Cl)c1cccnc1	n
Oc1ccc(N=Nc2ccc(Br)cc2)c(O)c1	-226
Cc1ccc(C2(C)NC(=O)N(CC(=O)Nc3nc(-c4ccccn4)cs3)C2=O)cc1 (stereo unspecified)	n
CN(C)CCCN(C(=O)c1ccc(C(=O)c2ccccc2)cc1)c1nc2cc3c(cc2s1)OCO3	n
Clc1ccccc1/C=N/NC1=Nc2cccc3cccc1c23	-229.6
O=C(/C=C/c1ccco1)NC(=S)Nc1nc(-c2ccc(Cl)cc2)cs1	-76.2
CN(C)/C=C(\C#N)C(=O)Nc1ccc(F)c(Cl)c1	-143
CC(=O)Nc1ccc(NC(=O)C(C)OC(=O)/C(C#N)=C/c2ccc(N(C)C)cc2)cc1 (stereo unspecified)	-85
O=C(/C=C/c1cccs1)N1CCCCC1	-92
O=C(Nc1nccs1)c1ccc2c(c1)OCO2	-146
c1ccc(-c2csc(-c3cccnc3)n2)cc1	-78
O=C(CSCc1ccccc1Cl)N1CCN(c2ccccn2)CC1	-82.0
CCOc1ccc2c(=O)c(Oc3ccccc3OCC)coc2c1	-100
COc1cc(C2NC(=S)NC(O)(C(F)(F)F)C2C(=O)c2cccs2)cc(OC)c1O (stereo unspecified)	-95
Cc1noc(C)c1CSc1nc2[nH]ncc2c(=O)n1-c1ccccc1	n
COc1ccc(C(=O)Nc2ccc(C)cn2)c(OC)c1	n
Cc1c(C(=O)OCC(=O)N2C(C)CCCC2C)oc2ccccc12 (stereo unspecified)	-118
Cc1ccccc1OCC(=O)NC1=NCCS1	-77
Fc1ccccc1-c1nc(-c2ccc(Br)o2)no1	-73.8
Cc1occc1C(=O)N/N=C/C(Br)=C/c1ccccc1	-219
COc1cccc(Nc2nnc(SCC3CCCCO3)s2)c1 (stereo unspecified)	-76
COc1ccc(NC(=O)c2cccn(CC=C(C)C)c2=O)cc1	-79
O=C(COc1ccc(Oc2ccccc2)cc1)NCc1cn2ccccc2n1	n
O=C(Nc1ccc(F)c([N+](=O)[O-])c1)c1ccc2c(c1)OCCO2	-138
SMILES	aSyn UTR act
Cc1ccc2c(c1)C(c1ccncc1)=NNC(c1ccccc1)=N2	-127
CSc1nc2ccc(NC(=O)C3CCCO3)cc2s1 (stereo unspecified)	-125.4
CCn1ccc(C(=O)Nc2cccc(Cl)c2)n1	-158.5
CCc1ccc(NC(=O)CCC(=O)Nc2nnc(C(F)(F)F)s2)cc1	-73.1
CCOC(=O)N1CC=C2C(C#N)=C(N)C(C#N)(C#N)[C@H](c3ccccc3OCC)[C@H]2C1	-90
c1ccc(SCc2nc3ccccc3[nH]2)cc1	-133
CCOC(=O)c1sc(NC(=O)CSc2nc3c(cc2C#N)CCCCC3)c(C#N)c1C	-143
Cn1cc(CCNC(=O)c2ccc3nc(Cc4ccccc4F)oc3c2)cn1	-116
O=C(COC(=O)CNC(=O)c1ccccc1)Nc1nc(-c2ccccc2)cs1	-71
CC(C)(C)c1ccc(/C=C/C(=O)Nc2nncs2)cc1	-87.9
C/C(=N\NC(=O)c1ccccc1O)c1ccc(Br)s1	-161.9
CCC(NC(=O)c1cc(COc2ccc(OC)cc2Cl)on1)c1ccncc1 (stereo unspecified)	-71
Cc1ccc(/C=N/Nc2ccc(Cl)c(C(=O)O)c2)s1	-153.3
COC(=O)c1c(N)sc(C(=O)NCCc2ccccc2)c1C	n
Cc1cccc(-c2nc3ccccc3c(=O)[nH]2)c1	-110.7
CCOc1ccc(C2=Nn3c(nnc3-c3ccccc3OC)SC2)cc1	n
O=C(CSc1nnc2ccccn12)c1ccc(Cl)cc1	-67.4
Cc1cc(C)c(C#N)c(SCC(=O)c2cccs2)n1	-173
COc1ccc2nc(NC(=O)C3CCCO3)sc2c1 (stereo unspecified)	-86.9
CCOC(=O)c1cc2c(=O)c3ccccc3oc2nc1C	-153
CC(=O)c1sc(NC(=O)c2ccc(F)c(F)c2)nc1C	-159
Cc1ccc(NC(=O)C(=O)N2CCCC2)cc1Cl	-106.7
O=C(c1ccccc1Br)N1CCCC(c2nc(-c3cccs3)no2)C1 (stereo unspecified)	-63
CC(=O)c1c(C)nc(-c2ccc(Cl)cc2)nc1N=CN(C)C	-128.1
COc1ccccc1C(=O)NNC(=O)c1cccc([N+](=O)[O-])c1	-61.7
SMILES	aSyn UTR act
O=P(O)(O)c1ccccc1OCCOCCOCCOCCOc1ccccc1P(=O)(O)O	-130
S=C(NC1CCCCC1)c1ccc2c(c1)OCO2	-65
COc1ccc(C2CC(c3ccc(C)o3)=NN2C(C)=O)cc1 (stereo unspecified)	-128.2
O=[N+]([O-])c1cccc(CSc2nc3ccccc3[nH]2)c1	-70
CCCCC(=O)/C=C/n1c(=S)oc2ccccc21	-151
Nc1nc2ccccc2n1/N=C/c1ccc(Br)cc1	-139
Cc1c(C(=O)N/N=C/c2ccc(Cl)cc2)[nH]c2ccc(Cl)cc12	-122.3
Cc1cccc(C(=O)Nc2ccc(O)cc2)c1	-98
O=C(COc1ccccc1O)Nc1ccccc1Cl	-98.8
O=C1C(Cl)=C(NCCCN2CCOCC2)C(=O)N1CCc1ccccc1	-126
CCOC(=O)c1c(C)[nH]c2cc(Br)c(O)cc12	-92.3
Cc1c(C(=O)Nc2nc3ccccc3[nH]2)oc2ccccc12	-257.6
CCc1ccc2oc(C(=O)Nc3cccnc3)c(C)c2c1	-220
C=CCC1(CC=C)CCCN1C(=O)c1cc(COc2ccc(C)nc2)on1	-78
O=C(O)CCCn1c(O)c(C=C2N=c3ccccc3=N2)sc1=S	-88.9
O=C(NC(=S)NC1CCCCC1)c1ccc(F)cc1	-162.3
Nc1c(C(=O)c2ccc(Br)s2)oc2ccccc12	-149
Cc1cc(NC(=O)C(C)C)n(-c2nc3ccccc3s2)n1	-78
Cc1ccc(NC(=O)/C(C#N)=C(\N)C(Cl)(Cl)Cl)nc1	-67.8
Cc1cc(N2CCOCC2)nc2ccc(NC(=O)CCC(=O)N3CCN(c4cccc(C(F)(F)F)c4)CC3)cc12	-72
COc1ccccc1C(=O)N/N=C/c1ccc(Cl)s1	-179.0
O=C(NCCc1c[nH]c2ccccc12)c1ccc2c(c1)OCO2	-142
Cc1ccc(NC(=O)/C(CN(C)C)=N\O)cc1	-89
CC(C)(C)c1ccc(-c2cc(N)n[nH]2)cc1	n
CCN(CC)C(=O)Oc1ccc2c(=O)c(-c3ccccc3)coc2c1	-90
SMILES	aSyn UTR act
CCOc1cc(/C=C2\SC(=S)N(Nc3ccccc3)C2=O)ccc1O	-164.6
Cc1nn(-c2ccccc2)c(Cl)c1/C=N/Nc1nnc(C)c(=O)[nH]1	-62
O=C(Oc1ccc(-c2cnc3ccccc3n2)cc1)c1ccco1	-80.8
COc1ccccc1NC(=O)Nc1ccc2c(c1)nnn2C	-96
Cc1ccc(N=Cc2c(O)ccc3ccccc23)cc1F	-111.4
COc1cccc(/C=N/Nc2ccc([N+](=O)[O-])cn2)c1O	n
C=CCn1c(N)c(C(=O)Nc2ccccc2)c2nc3ccccc3nc21	n
O=C1c2ccccc2NC(c2ccco2)N1/N=C/c1ccco1 (stereo unspecified)	-92.4
Cc1cc(Nc2ccccc2)n2nc(C)c(-c3ccccc3)c2n1	-64
CCOc1ccc2nc(N3CCCC(C(=O)NCC4CCCO4)C3)sc2c1 (stereo unspecified)	-144.8
CCC(=O)Nc1ccc(-c2csc(C)n2)cc1	-81
Cc1cc(C)c(C#N)c(SCc2cn3c(C)cccc3n2)n1	-104
COc1ccccc1N=c1oc2cc(O)ccc2cc1C(N)=O	-74
Cc1ccc(-c2cnc(N)n2C)cc1C	-71
Cc1csc(NC(=O)CSc2ccccc2F)n1	-88
CCN(CC)C(=O)C(=O)Nc1ccc(F)c(Cl)c1	-131
COc1cc(/C=C2\C=CC(=O)O2)cc(OC)c1	-65
